Screening data from PubChem BioAssay.
The list is not random: actives were taken first. Their share in the collection is about 2.4%.
TDP1 inh: blocks human tyrosyl-DNA phosphodiesterase 1; Q9NUW8; Potency, µM (titrated, usually from 130 µM), hits mostly inhibitors; 0.28% of 350,000 active; AID 485290; recombinant TDP1, AlphaScreen DNA substrate cleavage; further: nearly all actives have a fitted effect of over 40% in size
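Enzyme-compound mixtures sat 15 min at room temperature, followed by a 5 min reaction with 15 nM final substrate and 10 min with AlphaScreen beads. Recombinant human Tdp1 was used at 1 nM final.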
POLB inh: inhibitors of human DNA polymerase beta | 1.3% of 340,000 active | Potency, µM (series often up to 114 µM), actives largely listed as inhibitors | P06746 | Pol beta primer extension/strand displacement, fluorescence kinetic
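Reaction started by 50 nM substrate onto compound-treated Pol beta (10 nM, 15 min preincubation, room temperature); plates read at 0 min and 10 min. Normalized concentration-effect data fitted by four-parameter Hill equation.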
Pol eta inh: blocks human DNA polymerase eta activity; Q9Y253; recombinant Pol eta, fluorescent DNA replication assay; Potency, µM (titrated, usually from 114 µM), actives largely listed as inhibitors; 1.2% of 390,000 active
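Fluorescent replication assay: 50 nM final substrate added after a 15 min room-temperature compound preincubation with 10 nM enzyme. Signal taken at 0 min and again at 10 min.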
Pol kappa inh: inhibitors of human DNA polymerase kappa; Q9UBT6; purified Pol kappa, fluorescent DNA synthesis assay, 10 min; Potency, µM (titrated, usually from 107 µM), actives largely listed as inhibitors; 0.53% of 400,000 active
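First, compounds were pin-transferred onto 10 nM Pol kappa. After 15 min at room temperature, substrate was added to 50 nM final. Fluorescence was then measured kinetically at 0 and 10 min.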
POLI inh: inhibitors of human DNA polymerase iota | Pol iota fluorescent replication assay, 10 min | Potency, µM (series often up to 115 µM), usual class: inhibitors | AID 588590 | 1% of 390,000 active
Target sequence (Q9UNA4 whole entry, looked up): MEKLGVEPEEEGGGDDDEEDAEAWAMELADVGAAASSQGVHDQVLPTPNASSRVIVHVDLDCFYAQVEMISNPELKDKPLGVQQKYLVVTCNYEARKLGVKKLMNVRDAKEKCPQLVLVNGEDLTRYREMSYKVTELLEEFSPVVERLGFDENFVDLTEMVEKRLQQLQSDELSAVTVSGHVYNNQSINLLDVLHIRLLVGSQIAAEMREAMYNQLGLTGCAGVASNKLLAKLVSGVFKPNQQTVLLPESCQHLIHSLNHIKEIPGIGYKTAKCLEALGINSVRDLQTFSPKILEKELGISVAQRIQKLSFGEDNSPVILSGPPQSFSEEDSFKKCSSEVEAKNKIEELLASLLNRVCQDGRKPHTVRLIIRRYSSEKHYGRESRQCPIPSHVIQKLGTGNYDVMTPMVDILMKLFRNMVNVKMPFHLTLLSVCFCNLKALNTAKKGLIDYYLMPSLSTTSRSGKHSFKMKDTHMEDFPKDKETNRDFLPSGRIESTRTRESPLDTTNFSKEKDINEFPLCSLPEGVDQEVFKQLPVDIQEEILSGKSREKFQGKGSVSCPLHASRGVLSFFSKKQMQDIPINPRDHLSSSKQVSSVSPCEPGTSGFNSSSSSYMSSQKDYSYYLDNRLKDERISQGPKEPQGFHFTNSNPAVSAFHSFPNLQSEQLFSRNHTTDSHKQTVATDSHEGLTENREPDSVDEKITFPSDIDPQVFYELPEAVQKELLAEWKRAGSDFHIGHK
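Pol iota at 10 nM preincubated 15 min with compounds at room temperature; reaction started with fluorescent substrate, 50 nM final. Fluorescence read kinetically at 0 and 10 min; buffer-only wells as negative control.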
Numbers stand for hits; . = inactive; ? = inconclusive; / = no result shown; [ ] = another dose, or the depositor's remark. The call rests on the fitted dose curve; in most records, active means well fitted curve in the direction sought with a large enough effect; inconclusive means small, poorly fitted or top-dose-only effect, or another doubt; inactive means no such curve, though single readings can be large; an effect the other way counts as inactive or inconclusive.

SMILES	TDP1 inh	POLB inh	Pol eta inh	Pol kappa inh	POLI inh
COc1ccc(COC(=O)c2c(C)nn(-c3ccccc3)c2Cl)cc1	56.2µM	.	.	.	.
COCCNC(=S)Nc1ccc2nsnc2c1	.	.	.	.	20µM
O=C(Cn1ccc2cc(S(=O)(=O)N3CCCCCC3)ccc21)NCc1cccc(Cl)c1	.	.	.	.	.
Cc1nc2c(C(=O)NCCc3ccccc3)c[nH]n2c(=O)c1Cc1ccccc1F	.	?	.	.	79µM
CCOC(=O)c1ccc(NC(=O)CC2C(=O)N(c3cccc(OC)c3)C(=O)N2Cc2cccnc2)cc1 (stereo not drawn)	.	.	.	.	.
COc1ccc(SCCN2CCN(CCc3ccccc3)CCC2=O)cc1	/	/	/	.	?
COc1cccc(NC(=O)CSc2nnc(CNC(=O)c3ccco3)n2C)c1	/	/	.	.	.
Cc1c(C)c2ccc(OCC(=O)NC(Cc3c[nH]c4ccc(O)cc34)C(=O)O)c(C)c2oc1=O (stereo not drawn)	/	.	?	.	.
CCOc1ccc(NC(=O)CSc2nnc(-c3ccccc3)n2N)cc1	.	22.4µM	?	.	.
O=C1/C(=C/c2ccco2)Oc2c1ccc(O)c2CN1CCCCC1	?	20µM	22µM	79µM	?
Cc1nc2c(C(=O)N(C)Cc3ccccc3)c[nH]n2c(=O)c1Cc1ccc(Cl)cc1	.	?	.	89µM	50µM
O=C1/C(=C\c2ccc(Br)o2)Cc2ccccc21	.	40µM	?	.	?
CCCN1CNc2c(c(=O)[nH]c(=S)n2CCC(C)(C)C)C1	.	/	/	.	.
Cc1cc(C)cc(C(=O)Nc2ccc(-c3nc4ncccc4o3)cc2)c1	.	14µM	?	.	.
CC(/C=C/C=C(C)/C=C/C(=O)O)=C\C=C\C=C(C)\C=C\C=C(C)\C=C\C(=O)O	2.82µM	/	/	/	/
COc1cccc(NC(=O)CSc2nnc(-c3ccco3)c(-c3ccco3)n2)c1	/	?	20µM	50µM	?
COc1ccc(C2Nc3ccccc3C(=O)N2CCc2ccccc2)cc1COc1ccc(NC(C)=O)cc1 (stereo not drawn)	.	/	/	/	/
Cc1noc(C)c1-c1nccc(N(C)Cc2ccco2)n1	/	/	/	.	/
O=C(O)c1ccc(S(=O)(=O)c2ccc3c(c2)C(=O)N(NC(=O)c2ccc(O)cc2)C3=O)cc1	.	28.2µM	.	.	.
Cc1cn(C2OC(COC(=O)c3ccccc3)C(OC(=O)c3ccccc3)C2OC(=O)c2ccccc2)c(=O)[nH]c1=O (stereo not drawn)	.	.	.	.	.
CCN(CCCCO)c1nc(C)nc2c1c(C)c(C)n2-c1c(C)cc(C)cc1C	.	/	/	.	/
Cc1ccc(S(=O)(=O)c2nc(-c3ccco3)oc2SC(C)c2ccccc2)cc1 (stereo not drawn)	.	?	?	.	?
Oc1ccc(N=Cc2ccc(O)c(O)c2)cc1	.	?	3.16µM	44.7µM	12.6µM
CCC(C)C(=O)OCC1(c2ccc(C)cc2OC(=O)C(C)C)CO1 (stereo not drawn)	/	40µM	.	.	?
Cc1cc(Cl)ccc1OCC(=O)N(Cc1sccc1C)C1CCS(=O)(=O)C1 (stereo not drawn)	.	.	/	.	.
SMILES	TDP1 inh	POLB inh	Pol eta inh	Pol kappa inh	POLI inh
COc1cccc(OC)c1C1=Nn2c(nnc2-c2ccccc2O)SC1	.	/	/	/	/
Cn1c(=O)c(C(=O)COC(=O)c2cc(-c3ccco3)nc3ccccc23)c(N)n(Cc2ccccc2)c1=O	.	?	/	/	/
COc1ccc(NC(=O)c2ccc3c(SCC(=O)O)c4c(nc3c2)CCCC4)cc1Cl	.	.	/	/	/
CCc1nn2c(=O)cc(COC(=O)c3ccc(NC(=O)c4cccs4)cc3)nc2s1	.	.	.	.	.
CN(Cc1ccccc1)c1nc(-c2ccc(F)cc2)cc(C(F)(F)F)n1	22µM	.	.	.	.
Cc1cc(C)n(-c2ccc(C(=O)O)cc2)n1	.	.	.	.	.
O=C(CSc1nc2ccccc2n1Cc1cccc(F)c1)N1CCN(c2ccc(F)cc2)CC1	.	.	.	.	.
Cc1nn2c(=O)cc(COC(=O)c3ccccc3NC(=O)C(C)C)nc2s1	.	.	79.4µM	.	.
Cn1cccc1CC(=O)N/N=C/c1ccco1	.	?	.	.	.
COc1cc(C)c(Cl)cc1S(=O)(=O)n1cnc2ccccc21	.	89.1µM	.	.	.
O=C(O)CC(NC(=O)c1ccco1)c1ccco1 (stereo not drawn)	.	79µM	?	.	.
